NPC1 promoter act – activates the NPC1 promoter | actives 2.4% (n = 320,000) | Huh7 NPC1 promoter luciferase reporter, 24 h | Potency, µM (doses to about 9.22 µM), without a hit: top-dose activation, most hits filed as activators; note: % of control where 0% means no effect; nearly all actives have a fitted effect of over 60% in size
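In 1536-well qHTS, Huh7 cells harboring an NPC1 promoter–luciferase construct received compound for 24 h; activation was quantified by luminescence following luciferase reagent addition.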
KinaseGlo FLuc – counter-screen: inhibitors of Kinase-Glo firefly luciferase; AID 1379; actives 0.28% (n = 200,000); Q27757; Potency, µM (top dose mostly 38.3 µM), without a hit: at the highest dose activity change, negative = inhibition, actives largely listed as inhibitors; Kinase-Glo luciferase, ATP luminescence, 8 min; note: % is set by controls: 0 for no effect and ±100 for the full control effect; nearly all actives have a fitted effect of over 60% in size
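Compound is pinned into ATP-containing buffer (10 uM ATP, imidazole pH 7.2, 7 mM MgCl2). Kinase-Glo luciferase reagent is then added. Light output is recorded following an 8-min room-temperature incubation.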
SMN2 splice up – SMN2 splice variant enhancement | HEK293 SMN2-luciferase splicing reporter, luminescence, 30-36 h | Potency, µM (top dose mostly 46.1 µM), for inactives: top-dose activity change, positive = activation, hits mostly activators | actives 2.8% (n = 210,000); note: % of control where 0% means no effect; nearly all actives have a fitted effect of over 55% in size
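HEK293 cells carry an SMN2 […]–luciferase reporter in which exon 7 inclusion puts luciferase in frame. Cells were plated 10-12 h before compound addition, then incubated 30-36 h at 37C. ONE-Glo luminescence was read; sodium butyrate at 4.5 mM final served as control.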
ELG1 genotox – induces genotoxicity in HEK293T cells with luciferase-tagged ELG1; HEK293T ELG1-luciferase reporter, luminescence, 16 h; Potency, µM (titrated, usually from 46 µM), for inactives: at the top dose activity change, positive = activation, hits mostly activators; actives 1.3% (n = 330,000); AID 504466; note: % of control where 0% means no effect; nearly all actives have a fitted effect of over 60% in size
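Quantitative HTS format in 1536-well plates. HEK293T ELG1-luciferase reporter cells receive test compound and are incubated 16 hr at 37 °C, 5% CO2; ONE-Glo added, 30 min room temperature, then luminescence read.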
Rab9 prom act – activates the Rab9 promoter. Huh7 Rab9 promoter-luciferase reporter, luminescence, 24 h. AID 485297. actives 2.8% (n = 320,000). Potency, µM (doses to about 9.22 µM), for inactives: at the highest dose activation, negative = inhibition, hits mostly activators; note: % of control where 0% means no effect; nearly all actives have a fitted effect of over 60% in size
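Steps: seed 1500 Huh7 Rab9-luc cells per well, rest 2 h at 37 °C; add compound in DMSO; incubate 24 h; add luciferase reagent, 10 min ambient; read luminescence.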
FLuc modulator – counter-screen for miR-21 project: firefly luciferase inhibitors or activators. P08659. purified FLuc, Km substrates, luminescence inhibition. Potency, µM (doses to about 57.5 µM), for the others: at the highest dose activity change, negative = inhibition, usual class: inhibitors. actives 6.9% (n = 360,000). AID 588342;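 note: plate controls were vehicle for no effect and reference inhibitor for full effect; nearly all actives have a fitted effect of over 55% in size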
Target sequence (P08659 whole entry, looked up): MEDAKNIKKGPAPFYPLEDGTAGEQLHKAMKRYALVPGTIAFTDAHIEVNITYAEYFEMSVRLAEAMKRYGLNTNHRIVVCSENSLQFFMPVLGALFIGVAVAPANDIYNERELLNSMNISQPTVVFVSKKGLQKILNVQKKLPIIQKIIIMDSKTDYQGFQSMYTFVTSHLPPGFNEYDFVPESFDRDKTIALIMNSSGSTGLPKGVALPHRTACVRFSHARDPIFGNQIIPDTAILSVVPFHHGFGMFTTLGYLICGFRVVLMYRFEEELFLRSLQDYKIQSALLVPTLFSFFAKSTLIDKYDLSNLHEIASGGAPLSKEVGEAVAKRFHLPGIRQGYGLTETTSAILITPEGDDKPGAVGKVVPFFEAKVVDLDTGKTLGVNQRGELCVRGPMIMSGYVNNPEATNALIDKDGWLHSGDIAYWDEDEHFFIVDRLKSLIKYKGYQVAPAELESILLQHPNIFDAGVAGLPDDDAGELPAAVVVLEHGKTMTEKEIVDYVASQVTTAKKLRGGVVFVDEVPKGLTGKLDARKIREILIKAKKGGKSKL
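Biochemical qHTS of compounds, final roughly 60 µM downward over six points, against 10 nM purified firefly luciferase using Km concentrations of substrates (10 uM D-luciferin, 10 uM ATP) in Tris acetate pH 7.5 buffer; luminescence output.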
Active calls of the source: *; ? = inconclusive; / = no result given; [ ] = dose if it differs, or a comment. Compounds with a hit are over-represented: about 7.5% of the library has one in this group of screens. Calls come from the whole dose curve; as a rule, active = well fitted curve in the direction sought with a large enough effect; inconclusive = small, poorly fitted or top-dose-only effect, or another doubt; inactive = no such curve, though single readings can be large; an effect the other way counts as inactive or inconclusive. Potency is the fitted concentration of half-maximal effect.

SMILES	NPC1 promoter act	KinaseGlo FLuc	SMN2 splice up	ELG1 genotox	Rab9 prom act	FLuc modulator
O=C(Nc1ccc2c(c1)CCCN2C(=O)c1cccs1)c1ccccc1C(F)(F)F	/	/	/	/	/	-3%
COc1cccc(N2CC(O)=C(c3nc4ccccc4s3)C2=N)c1	-5%	-3%	?	?	-1%	21µM*
CCOc1ccc2nc(SCc3ccccc3C#N)sc2c1	3.2µM*	0%	11µM*	?	2.5µM*	7.6µM*
Cc1nc2c(ccc3nc(NC(=O)c4ccc5c(c4)OCCO5)sc32)s1	0.32µM*	-9%	?	?	0.71µM*	0.21µM*
COc1ccc(C(=O)NNC2=NS(=O)(=O)c3ccccc32)cc1OC	1%	/	/	-5%	-2%	15µM*
CCOC(=O)c1c(C)[nH]c(C)c1S(=O)(=O)N1CCCC(C(=O)NCc2cccc(C)c2)C1 (stereo not drawn)	/	/	/	/	/	-8%
N#Cc1ccccc1-c1ccc2ncnc(N3CCNCC3)c2c1	/	0%	6%	/	/	/
Cc1ccc(NC(=O)/C=C\C(=O)N(c2ccc(C(C)C)cc2)C(C(=O)NCc2ccco2)c2ccc(F)cc2)cc1 (stereo not drawn)	/	/	/	/	/	-2%
Cc1cc(O)c(/C=N/Nc2ccc(F)cc2)c(=O)o1	3%	-2%	-36%	8%	-5%	13µM*
COc1ccccc1C1=NC(c2ccc(C)cc2)N=C1C (stereo not drawn)	?	4%	?	-8%	?	15µM*
CCN(CC)CCSc1nnc2c3cc(F)ccc3n(CC)c2n1	/	/	-2%	/	/	-6%
CCOC(=O)N1CCC(NC(=O)c2ccc3c(c2)N(Cc2cc(C)ccc2C)C(=O)c2ccccc2S3(=O)=O)CC1	/	/	5%	/	/	0%
O=C(N/N=C/c1ccc([N+](=O)[O-])cc1)c1[nH]ncc1Br	2µM*	?	11µM*	?	1µM*	?
Cc1cccc(N2CCN(C3(c4ccccc4)C(=O)c4ccccc4C3=O)CC2C)c1 (stereo not drawn)	/	/	-21%	/	/	-1%
O=C(NCCOc1ccc(Cl)cc1)c1ccc2c(c1)OCCO2	3.2µM*	/	/	?	3.5µM*	8.5µM*
O=C(NC1CC1)c1cccc(Nc2ccc(-c3ccc4c(c3)OCCO4)nn2)c1	?	-16%	?	?	2µM*	0.6µM*
O=S(=O)(c1ccc(Nc2ccc(-c3ccc4c(c3)OCCO4)nn2)cc1)N1CCCC1	17%	0%	5%	2%	20%	5.4µM*
COc1cccc(C(=O)NC2=NCCS2)c1	1µM*	-19%	2µM*	?	0.56µM*	6µM*
Cc1cc(=O)[nH]c(N/N=C/c2c(F)c(F)c(F)c(F)c2F)n1	2%	/	/	3%	-6%	4%
CN1C(=O)c2ccccc2Sc2ccc(NC(=O)c3ccc(C#N)cc3)cc21	/	/	/	/	/	-3%
Cc1ccc(-n2nc3cc(C)c(NC(=S)NC(=O)/C=C/c4ccco4)cc3n2)cc1	-3%	-3%	?	8.2µM*	-9%	11µM*
CC(C)(C)C(=O)Nc1cccc(-c2nc3ccccc3[nH]2)c1	11%	-3%	29%	0%	5%	15µM*
Cc1ccc(C)c(CN2C(=O)c3ccccc3Sc3ccc(C(=O)NC4CCCC4)cc32)c1	/	/	/	/	/	-2%
CC(C)(C)C(=O)COc1ccccc1[N+](=O)[O-]	10%	1%	9%	0%	3%	2%
COc1ccccc1CC(=O)Nc1cccc2c1CCCC2	-7%	-5%	4.5µM*	3%	-4%	-2%
SMILES	NPC1 promoter act	KinaseGlo FLuc	SMN2 splice up	ELG1 genotox	Rab9 prom act	FLuc modulator
CN(C)c1oc(-c2cccs2)nc1C#N	1%	0%	11%	8%	-2%	0%
COc1cccc(C(=O)NC(=S)Nc2ccc(N(C)C)cc2)c1	?	0%	11µM*	?	3.5µM*	12µM*
FC(F)(F)c1cc(CN2CCC3(CCNCC3)CC2)cc(C(F)(F)F)c1	/	-3%	-16%	/	/	/
COc1cc(OC)cc(C(=O)N[C@H](C(=O)OCC(=O)N2CCc3ccccc32)C(C)C)c1	-2%	-3%	-4%	4%	-6%	15µM*
CC(C)c1cc(C(=O)N/N=C/c2cccnc2)cs1	-1%	0%	?	16%	-5%	?
O=C(NCCCN1CCCC1=O)c1cn(-c2ccccc2)nc1-c1ccccc1	-2%	/	/	1%	-4%	11µM*
COc1cccc(CNC(=O)CCc2c(C)nc3c(c2C)c(=O)n(C)c(=O)n3C)c1	/	/	-7%	/	/	-9%
Cc1ccc(OCC(=O)Nc2ccc(Cl)c(-c3nc4ncccc4o3)c2)cc1C	/	/	/	/	/	-1%
Cc1ccc(NC(=O)c2cc(S(=O)(=O)N3CCCC(C)C3)cn2C)c(Br)c1 (stereo not drawn)	/	/	/	/	/	-5%
OCCCCNCc1ccc(OCc2ccc(Cl)cc2Cl)cc1	1%	-6%	-8%	-3%	-5%	-5%
Oc1c(Br)cc(/C=N/Nc2ccc(Cl)nn2)cc1Br	0%	/	/	-1%	-6%	-5%
C[C@@H](/C=C\c1cccc(Oc2ccc(F)cc2)c1)N(O)C(N)=O	/	0%	/	/	/	/
CCOC(=O)N1CCN(Cc2nc3cc([N+](=O)[O-])ccc3n2C(C)C)CC1	/	/	/	/	/	1%
O=[N+]([O-])c1cccnc1Oc1ccc(C2SCCS2)cc1	?	/	/	?	?	21µM*
COc1ccc(C2c3cc(OC)c(OC)cc3Cc3c4cc(OC)c(OC)cc4cc[n+]32)cc1OC (stereo not drawn)	/	-1%	-21%	/	/	/
CCOC(=O)c1sc(NC(=O)c2ccc3ncsc3c2)nc1C	-33%	0%	2.8µM*	2.3µM*	-37%	0.95µM*
CC(=C/c1ccco1)/C=N/NC(=O)CSc1nnc(SCc2ccc(C)cc2)s1	0%	-1%	-12%	3%	-4%	2.7µM*
CC1CN(C(=O)c2cc3ccccc3oc2=O)CC(C)O1 (stereo not drawn)	-4%	-5%	6%	2%	3%	3%
COc1cc2ccccc2cc1C(=O)Nc1ccc2oc(-c3cccc(C)c3)nc2c1	/	/	-8%	/	/	?
C[C@@]1(C(NC(=O)Cc2ccc(C(F)(F)F)cc2)c2ccc(-c3ccccc3)cc2)C[C@H]1C1CCCCC1 (stereo partly drawn)	/	-1%	-2%	/	/	/
O=C(c1cc(-c2ccncc2)nc2ccccc12)N1CCN(c2ccccc2O)CC1	-5%	/	/	-17%	0%	?
CCOC(=O)N/N=C/c1cn(CCCOc2ccccc2)c2ccccc12	?	0%	-49%	-3%	?	0%
Cc1cc(C)cc(OCc2cc(=O)n3c4c(sc3n2)CCCC4)c1	/	/	-1%	/	/	1%
Cc1ccc([N+](=O)[O-])cc1S(=O)(=O)Nc1cccc(-c2ccc(N3CCOCC3)nn2)c1	20%	/	/	9.2µM*	?	3µM*
